The record followed here is PubChem BioAssay.

The structures appear in SMILES notation. The source made the active and inactive calls.

The subject of test [1] is Plasmodium falciparum Sir2 (PF13_0152, Sir2A). Nature of the test: pfSir2 binders on small-molecule microarrays, primary screen, biochemical, small-molecule microarray, 635 nm fluorescence (AID 1098).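 Note: score merges spot fluorescence intensity with its signal-to-noise ratio.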 To be noted: small-molecule microarray binding, fluorescence 635 nm; higher = more signal.
Test [2] is described as follows: small-molecule microarray binders of probe aDKK1, primary screen, biochemical, biotinylated probe, 635/667 nm fluorescence (AID 1099).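 Note: score merges 667nm spot fluorescence with signal to noise across triplicate slides; reference of the scale not given here.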 To be noted: higher = more signal.
The nature of test [3]: small-molecule microarray binders of probe aCHRDL2, primary screen, biochemical, biotinylated probe, 635/667 nm fluorescence (AID 1100). The note with it: higher = more signal.
The nature of test [4]: splicing luciferase reporter signal modulators, primary screen, spliceosome inhibition project, cell-based, HEK293, splice +/- reporter (AID 1101).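 Note: HEK293 cells carrying a splicing-competent luciferase reporter gene; test concentration not given here.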 To be noted: luminescence, 24 h, higher = more signal, called active from +8 up or from −8 down. A general note: Reporter assays use an easily measured gene product as a stand-in for the process of interest.
Test [5] concerns the target Fibroblast growth factor 10 (Homo sapiens) (UniProt O15520). Nature of the test: FGF10 binders on small-molecule microarrays, primary screen, biochemical, small-molecule microarray, 635 nm fluorescence (AID 1102). The note with it: FGF10 binding, fluorescence 635 nm, higher = more signal.
For test [6], the system named is glycogen synthase kinase-3 (GSK3A per assay name; protocol says GSK3B). Nature of the test: GSK3 binders on small-molecule microarrays, primary screen, biochemical, small-molecule microarray, 635 nm fluorescence, GSK3A (AID 1103). Note: the record names both GSK3A and GSK3B. The note with it: small-molecule microarray binding, fluorescence 635 nm; higher = more signal.
Test [7] deals with Epidermal growth factor receptor (Homo sapiens) (UniProt P00533). Nature of the test: EGFR binders on small-molecule microarrays, primary screen, biochemical, small-molecule microarray, 635 nm fluorescence (AID 1104).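 Note: score merges 667 nm emission intensity with spot signal to noise over triplicate slides.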 The note with it: EGFR binding, higher = more signal.
Chain of Epidermal growth factor receptor (Homo sapiens) (P00533 whole entry, looked up): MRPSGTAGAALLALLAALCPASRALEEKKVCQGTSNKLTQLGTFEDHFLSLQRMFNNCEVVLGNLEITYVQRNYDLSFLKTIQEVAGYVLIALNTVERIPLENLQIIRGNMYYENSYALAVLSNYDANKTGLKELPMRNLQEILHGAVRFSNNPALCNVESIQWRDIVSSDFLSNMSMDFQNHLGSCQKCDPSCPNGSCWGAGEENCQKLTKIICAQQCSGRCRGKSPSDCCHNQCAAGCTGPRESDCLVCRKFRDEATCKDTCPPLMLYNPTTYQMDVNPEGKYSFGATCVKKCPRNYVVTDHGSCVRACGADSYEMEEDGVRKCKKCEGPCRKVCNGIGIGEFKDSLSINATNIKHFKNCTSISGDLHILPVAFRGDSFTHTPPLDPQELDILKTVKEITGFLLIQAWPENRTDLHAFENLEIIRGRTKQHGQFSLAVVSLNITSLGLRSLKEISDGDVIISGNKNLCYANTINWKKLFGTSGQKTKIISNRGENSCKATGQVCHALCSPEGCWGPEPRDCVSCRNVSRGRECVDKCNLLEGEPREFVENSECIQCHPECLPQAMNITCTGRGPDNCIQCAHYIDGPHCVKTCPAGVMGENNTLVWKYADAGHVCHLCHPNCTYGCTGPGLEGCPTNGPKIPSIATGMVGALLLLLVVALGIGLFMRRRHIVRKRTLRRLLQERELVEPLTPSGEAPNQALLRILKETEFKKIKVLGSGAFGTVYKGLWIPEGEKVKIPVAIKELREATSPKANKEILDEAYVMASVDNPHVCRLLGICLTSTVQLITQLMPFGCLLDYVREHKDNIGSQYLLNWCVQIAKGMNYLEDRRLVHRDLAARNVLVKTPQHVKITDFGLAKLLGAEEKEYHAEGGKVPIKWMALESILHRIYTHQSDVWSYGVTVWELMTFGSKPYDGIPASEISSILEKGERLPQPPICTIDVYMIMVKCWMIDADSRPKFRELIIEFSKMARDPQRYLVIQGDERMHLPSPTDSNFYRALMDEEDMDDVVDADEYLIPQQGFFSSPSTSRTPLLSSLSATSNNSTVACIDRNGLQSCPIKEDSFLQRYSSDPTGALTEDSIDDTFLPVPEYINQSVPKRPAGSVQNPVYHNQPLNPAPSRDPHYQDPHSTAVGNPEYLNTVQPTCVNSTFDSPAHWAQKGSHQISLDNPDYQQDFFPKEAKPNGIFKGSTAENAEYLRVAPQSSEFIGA
Test [8] addresses Follistatin-related protein 3 (Homo sapiens) (UniProt O95633). Nature of the test: FSTL3 binders on small-molecule microarrays, primary screen, biochemical, small-molecule microarray, 635 nm fluorescence (AID 1105).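 Note: score merges emission near 667 nm and signal to noise per printed spot across three slides.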 To be noted: FSTL3 binding, higher = more signal.
Test [9] has as its target Dickkopf-related protein 1 (Homo sapiens) (UniProt O94907). Nature of the test: DKK1 binders on small-molecule microarrays, primary screen, biochemical, small-molecule microarray, 635 nm fluorescence scan (AID 1106).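 Note: score merges emission near 667 nm with signal to noise over three replicate slides.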 The note with it: DKK1 binding, higher = more signal.
For test [10], the system named is Inhibin beta A chain (activin A). Nature of the test: INHBA (activin A) binders on microarrays, primary screen, biochemical, small-molecule microarray, 635 nm fluorescence scan (AID 1107).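 Note: mouse activin A protein probed at 4.33 µg/mL on printed slides; score merges bound-protein fluorescence near 667 nm with spot signal-to-noise.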 To be noted: small-molecule microarray binding, higher = more signal.

Chain of Follistatin-related protein 3 (Homo sapiens) (O95633 whole entry, looked up): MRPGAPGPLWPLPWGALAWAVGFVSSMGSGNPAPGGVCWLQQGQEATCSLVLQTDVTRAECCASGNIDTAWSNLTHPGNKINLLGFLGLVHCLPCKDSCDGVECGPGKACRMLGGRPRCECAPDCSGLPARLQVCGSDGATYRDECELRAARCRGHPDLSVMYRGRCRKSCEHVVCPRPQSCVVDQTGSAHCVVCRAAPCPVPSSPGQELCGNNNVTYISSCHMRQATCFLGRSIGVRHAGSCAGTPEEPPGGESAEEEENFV
Chain of Fibroblast growth factor 10 (Homo sapiens) (O15520 whole entry, looked up): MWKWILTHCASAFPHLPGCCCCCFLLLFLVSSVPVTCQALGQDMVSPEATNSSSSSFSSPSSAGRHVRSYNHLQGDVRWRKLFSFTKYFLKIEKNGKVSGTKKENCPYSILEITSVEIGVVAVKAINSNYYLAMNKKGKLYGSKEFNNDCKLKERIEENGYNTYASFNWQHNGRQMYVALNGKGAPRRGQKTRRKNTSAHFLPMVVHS
Chain of Dickkopf-related protein 1 (Homo sapiens) (O94907 whole entry, looked up): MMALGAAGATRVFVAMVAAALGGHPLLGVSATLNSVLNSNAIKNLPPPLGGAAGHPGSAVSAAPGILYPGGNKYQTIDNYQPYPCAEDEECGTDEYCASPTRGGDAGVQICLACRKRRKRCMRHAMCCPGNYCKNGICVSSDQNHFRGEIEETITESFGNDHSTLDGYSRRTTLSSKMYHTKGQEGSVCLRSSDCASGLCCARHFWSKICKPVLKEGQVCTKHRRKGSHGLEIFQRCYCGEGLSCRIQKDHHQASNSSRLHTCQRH

Regarding `C=CCNC(=O)[C@H]1[C@@H]2C(=O)O[C@@H](c3ccccc3)[C@@H](c3ccccc3)N2[C@@H](c2ccccc2OCCO)[C@]12C(=O)N(C(=O)OCCOC)c1ccc(C#Cc3ccc(OC)cc3)cc12`, the composite z-score in test [1] is 0.801; in [2] it was 0.256; in test [3] it was 0.581; in test [5], 0.654; in test [6], 1.06; in test [7] it was 0.301. Moreover, the values for the composite z-score in test [8], in test [9] and in test [10] were 0.0527, -0.163 and 0.032, respectively. Moreover, in [4], the z-score is 0.522 (inactive).

Regarding `[N-]=[N+]=Nc1ccccc1C[C@]1(C(=O)N2CCOCC2)N=C(c2ccc(OCCCO)cc2)O[C@H]1c1ccccc1N=[N+]=[N-]`, the composite z-score in test [1] is 1.53; in test [2] it was 0.651; in [3], 0.915; in test [5] it was 1.41; in test [6] it was 1.31; in [7], 0.857. Also, the composite z-score in [8] is 1.47; in test [9], 1.42; in [10], 1.3. In addition, the z-score in test [4] is -0.591 (inactive).

As to `COc1ccc([Si](C)(C)[C@H]2[C@H](CC(=O)N3Cc4ccccc4C[C@H]3CO)O[C@@]3(C(=O)N(C)c4c(Br)cc(C)cc43)[C@@H]2C)cc1`, the composite z-score in test [1] was 0.842; in [2] it was -0.149; in test [3] it was -0.246; in [5], 1.19; in test [6], 0.332; in test [7], 0.552. Also, the values for the composite z-score in test [8], in [9] and in [10] were 1.09, 0.474 and 0.96, respectively. Moreover, the z-score in test [4] was -1.97 (inactive).

Consider `CCOC(=O)C1=CCC(c2cc3ccccc3[nH]2)N(CCN2CC(C(=O)OCC)=CCC2c2cc3ccccc3[nH]2)C1` (stereo not given), for which the composite z-score in test [1] stood at 0.497; in [2], 0.237; in [3], 0.368; in [5], 0.631; in [6], 1.03; in [7], 0.149. The composite z-score in [8] came out at 0.673; in test [9], 0.0665; in test [10], 1.14. Further, in test [4], the z-score is -1.3 (inactive).

Regarding `CCCN1C(=O)[C@@]2(c3ccc([N+](=O)[O-])cc3)CC(=O)N(CC34CC5CC(CC(C5)C3)C4)[C@@H]2c2ccc(CO)cc21`, the composite z-score in [1] was -0.596; in test [2], 0.0721; in [3] it was 0.342; in test [5], -0.334; in test [6], -0.619; in test [7], -0.381. In addition, the figures for the composite z-score in [8], in test [9] and in test [10] were -0.701, -0.626 and 0.378, respectively. For the same molecule, the z-score in test [4] is 0.331 (inactive).

Consider `CCCC#C[Si](O[C@H](CC)c1cn(Cc2ccccc2)nn1)(C(C)C)C(C)C`, for which the composite z-score in test [1] was 0.524; in [2], 0.109; in [3], -0.263; in [5] it was 0.852; in test [6] it was 0.49; in test [7], 0.375. In addition, the composite z-score in test [8] is 1.11; in test [9], 0.576; in test [10], -0.0374. Besides, the z-score in [4] was -0.539 (inactive).

Consider `O=C(NC1CC1)[C@@H]1c2ccccc2C(=O)N(Cc2cc(C(F)(F)F)cc(C(F)(F)F)c2)[C@H]1c1ccc(CO)cc1`, for which the composite z-score in test [1] is 0.965; in test [2], -0.534; in test [3], -0.47; in test [5] it was 0.105; in test [6], -0.436; in test [7], -0.675. The values for the composite z-score in [8], in [9] and in test [10] were 0.075, -0.835 and -0.547, respectively. In addition, the z-score in test [4] is -0.261 (inactive).

Take `O=C1[C@H]2C=C(I)[C@H](C[C@@H]2c2ccccc2)[C@@]12CO2`: the composite z-score in test [1] is -0.506; in test [2], -0.322; in test [3], -0.197; in [5], 0.0211; in test [6], -0.326; in [7], 0.384. Further, the composite z-score in test [8] was -0.461; in test [9], 0.485; in test [10], 1.15. Further, the z-score in test [4] was 0.523 (inactive).

As to `COCCOC(=O)N1C(=O)[C@@]2(c3cc(C#CCCO)ccc31)[C@H](c1ccc(OCCO)cc1)N1[C@H](c3ccccc3)[C@H](c3ccccc3)OC(=O)[C@H]1[C@@H]2C(=O)N1CCCCCCC1`, the composite z-score in [1] was found to be 1.23; in test [2], 2.43; in [3] it was 1.51; in test [5] it was 1.25; in test [6] it was 1.32; in test [7] it was 1.32. Further, the composite z-score is 1.54 in test [8], 1.85 in [9] and 1.73 in test [10]. Also, the z-score in test [4] is 0.458 (inactive).

On to `COc1ccc(NN2C(C(O)c3ccc(I)cc3)C=CC3C(=O)N(C4CCCCC4)C(=O)C32)cc1` (stereo not given), for which the composite z-score in test [1] stood at 0.404; in [2], 0.519; in test [3] it was 0.792; in test [5], 1.33; in [6], 1.31; in test [7] it was 0.479. Further, the composite z-score in [8] was 1.46; in [9] it was 0.0284; in test [10] it was 0.504. In addition, the z-score in test [4] was 0.293 (inactive).

For the molecule `COC(=O)c1cccc([C@H]2OC(=CC(=O)OC(C)C)C[C@@H](c3cccc(C(=O)OC)c3)O2)c1`, the composite z-score worked out at 1.26 in test [1]; 0.515 in [2]; 0.284 in test [3]; 1.18 in test [5]; 1.33 in test [6]; 0.693 in test [7]. In addition, the composite z-score in [8] turned out to be 1.09; in test [9], 0.34; in test [10], 0.463. Moreover, the z-score in test [4] was 0.599 (inactive).

Turning to `COC(=O)[C@@]1(Cc2ccc(OC)cc2)[C@H]2c3cc(C(=O)N4CCCC4)n(CCn4cc([N+](=O)[O-])nc4C)c3C[C@H]2CN1C(=O)c1ccccc1`, the composite z-score came out at 1.2 in test [1]; 2.46 in test [2]; 1.33 in test [3]; 0.981 in test [5]; 0.456 in [6]; 0.661 in test [7]. Also, the values for the composite z-score in test [8], in test [9] and in [10] were 0.354, 0.559 and 1.13, respectively. In addition, the z-score in test [4] is 0.167 (inactive).

For the molecule `[N-]=[N+]=Nc1ccccc1[C@H]1OC(c2ccc(OCCCO)cc2)=N[C@@]1(Cc1ccccc1)C(=O)NCC(O)CO` (stereo not given in full), the composite z-score in test [1] was 0.315; in [2] it was 0.78; in [3] it was 0.981; in [5], -0.0795; in test [6] it was 0.0637; in test [7], -0.942. For the same molecule, the figures for the composite z-score in [8], in test [9] and in test [10] were -0.283, -0.535 and 0.647, respectively. The z-score in test [4] was -0.562 (inactive).

As to `CCCN1C(=O)[C@]2(CCC(=O)OC(C)(C)C)N=C(c3ccc(OCCCO)cc3)O[C@@H]2c2ccccc21`, the composite z-score is 0.715 in test [1]; 0.173 in test [2]; 1.16 in test [3]; 1.31 in [5]; 1.21 in test [6]; -0.413 in test [7]. The composite z-score in test [8] was 0.299; in test [9], -0.175; in test [10] it was 1.31. For the same molecule, in test [4], the z-score was 0.0554 (inactive).

As for `CO[C@H]1O[C@H](CO)[C@@H](OC(=O)Nc2ccccc2-c2ccccc2)[C@H](OC(=O)Nc2ccccc2)[C@H]1OC(=O)Nc1ccccc1`, the composite z-score in test [1] came to 1.43; in [2], 0.821; in test [3], 0.886; in [5], 1.45; in [6], 1.33; in test [7], 0.41. Further, the composite z-score in test [8] worked out at 1.41; in test [9], 0.993; in [10], 0.352. Moreover, the z-score in [4] was -0.299 (inactive).
